{
  "source": "the supplement of paper PMC10681739",
  "data": [
    {"target": "RUNX1 (UniProt Q01196)", "sequence (Q01196 whole entry)": "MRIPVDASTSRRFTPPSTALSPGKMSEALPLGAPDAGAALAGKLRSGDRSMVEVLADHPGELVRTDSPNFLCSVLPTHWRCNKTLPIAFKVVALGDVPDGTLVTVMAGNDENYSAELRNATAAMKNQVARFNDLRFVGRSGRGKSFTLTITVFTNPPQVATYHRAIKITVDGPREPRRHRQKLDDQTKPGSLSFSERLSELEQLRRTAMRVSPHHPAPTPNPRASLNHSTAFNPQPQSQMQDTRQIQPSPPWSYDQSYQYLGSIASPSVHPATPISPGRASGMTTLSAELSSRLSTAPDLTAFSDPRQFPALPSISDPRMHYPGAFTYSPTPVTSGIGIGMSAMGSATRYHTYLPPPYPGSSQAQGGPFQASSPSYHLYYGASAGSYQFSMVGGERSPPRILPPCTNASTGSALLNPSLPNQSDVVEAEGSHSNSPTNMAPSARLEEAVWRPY", "assay": "TF binding intensity (PBM fluorescence), negative control probe (arbitrary fluorescence units); higher = stronger binding", "protocol": "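gcPBM negative-control 36-bp genomic probes lacking TF binding sites. Each was incubated with recombinant human ETS1 or RUNX1 alone and detected by antibody fluorescence. Values are medians over replicate spots (4 spots for the ETS1-RUNX1 arrays, 3 for the ETS1-ETS1 array). The probes sit in constant array flanks that are not printed.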", "values": [
      {"sequence": "TCTCGCCCCTCATCCCGGAAAGGAAGACTCTGAATG (protein concentration 2 nM)", "TF binding intensity": 891},
      {"sequence": "ACAGCTGAATTCTCACTTCCTTCGTCTCTGAGCCTG (protein concentration 2 nM)", "TF binding intensity": 874},
      {"sequence": "GGCCAGAGGAGGGCGCGGAAGTGTTGCCTGGGTGAG (protein concentration 2 nM)", "TF binding intensity": 917},
      {"sequence": "ACTACCCTCCGCCCTCTTCCGCCGCCGCCGCCGCCT (protein concentration 2 nM)", "TF binding intensity": 1200},
      {"sequence": "CTCAGCGGCCGAACCCGGAAGTTCGGGGCCGAGTTC (protein concentration 2 nM)", "TF binding intensity": 901},
      {"sequence": "GGTGTCAAAGCCGAGCGGAAGCGGGGCTGGAATTGG (protein concentration 2 nM)", "TF binding intensity": 891},
      {"sequence": "AAGTAAGCCCCGCCCCGGAACGGGCAGAAGTAGAGG (protein concentration 2 nM)", "TF binding intensity": 1060},
      {"sequence": "ATTCCATTCCAATCCTTTCCGCTCGGCTAAATTCCT (protein concentration 2 nM)", "TF binding intensity": 1450},
      {"sequence": "CGTCGCCCGGTCCCGGTTCCGGTCCGCGCTCCGGTC (protein concentration 2 nM)", "TF binding intensity": 910},
      {"sequence": "CTCACACCCAGTCCCAGGAAGCGAGCCCCACGTCGC (protein concentration 2 nM)", "TF binding intensity": 894},
      {"sequence": "TCGAACAGAATGGAACGGAACGGAACGGAGCGTAAC (protein concentration 2 nM)", "TF binding intensity": 1650},
      {"sequence": "GTTCCAGAAACGTCACATCCGGCGCCCGCTCCGCCC (protein concentration 2 nM)", "TF binding intensity": 890},
      {"sequence": "CCATGATGTTTGTGATTTCCGGCAGATGATGAGTAA (protein concentration 2 nM)", "TF binding intensity": 970},
      {"sequence": "GAAGGGGTTTCAGGACGGAAGCAAACACATATTCAA (protein concentration 2 nM)", "TF binding intensity": 912},
      {"sequence": "TCCCTGCTGGTCCTGGTTCCGGCACACCAGGCCCTC (protein concentration 2 nM)", "TF binding intensity": 864},
      {"sequence": "CGAGCTTAGAAGGCGCTTCCGATGGGCGGAGTTTAG (protein concentration 2 nM)", "TF binding intensity": 742},
      {"sequence": "GGTCCCAGGAGAGGGGTTCCGGGGTGAAAGAGTGAG (protein concentration 2 nM)", "TF binding intensity": 1060},
      {"sequence": "CCCTGCAGCGCGTCCTTTCCGGCCCGCCCCATGCAC (protein concentration 2 nM)", "TF binding intensity": 922},
      {"sequence": "TAACTCTTTGCTATCCTTCCGCTGAGCTTCATCTTC (protein concentration 2 nM)", "TF binding intensity": 963},
      {"sequence": "GCTCCATCACCTCCTCTTCCGGTCCCTCCTCTAGGG (protein concentration 2 nM)", "TF binding intensity": 1160},
      {"sequence": "GCCTCACAAAAGAACAGGATGTTGTTGATTTGTCAC (protein concentration 2 nM)", "TF binding intensity": 828},
      {"sequence": "TCTGAAGGAGCCGGGCGGAAAGAAGCCGAGGCGCGC (protein concentration 2 nM)", "TF binding intensity": 798},
      {"sequence": "AGGAGTTTGCTCATCCTTCCGGATCCAAAGGCTGCG (protein concentration 2 nM)", "TF binding intensity": 712},
      {"sequence": "TATCACTTCTGGCGAAGGAAATGGAAGAATCTATGG (protein concentration 2 nM)", "TF binding intensity": 1010},
      {"sequence": "GCAGTCAGCCCTTCCCTTCCTGTCCGTCAACTCCGG (protein concentration 2 nM)", "TF binding intensity": 875},
      {"sequence": "CTGCTCGGCCAGGTCCGGAAAGAGAGAACGGGCTGG (protein concentration 2 nM)", "TF binding intensity": 859},
      {"sequence": "TCTCCGCGCATTTTATTTCCGGTTCTGAGGACGCCG (protein concentration 2 nM)", "TF binding intensity": 1040}
    ]}
  ]
}
